Assay in all cases: NCI-60 one-dose screen, 48 h (100 = growth as untreated, 0 = no growth, -100 = all killed)
In one experiment the test system is SK-MEL-2 melanoma. The conditions noted are these: 10 µM unless noted.
The next experiment concerns EKVX NSCLC. The note with it: 10 µM unless noted.
In the next experiment the test system is SN12C renal. The conditions noted are these: 10 µM unless noted.
A further experiment deals with UO-31 renal. The note with it: 10 µM unless noted.
The subject of the next experiment is TK-10 renal. The note with it: 10 µM unless noted.
For a further experiment, the system named is ACHN renal. The conditions noted are these: 10 µM unless noted.
The next experiment has as its system CAKI-1 renal. The note with it: 10 µM.
The test system of another experiment is A498 renal. The note with it: 10 µM unless noted.
The subject of another experiment is CCRF-CEM leukemia. The conditions noted are these: 10 µM unless noted.
Another experiment has as its system MOLT-4 leukemia. The conditions noted are these: 10 µM unless noted.
Another experiment has as its system SR leukemia. The conditions noted are these: 10 µM unless noted.
A further experiment has as its system RPMI-8226 leukemia. The note with it: 10 µM unless noted.
A further experiment relates to OVCAR-8 ovarian. The conditions noted are these: 10 µM unless noted.
The subject of the next experiment is OVCAR-5 ovarian. The note with it: 10 µM unless noted.
The test system of a further experiment is OVCAR-4 ovarian. The conditions noted are these: 10 µM unless noted.
A further experiment deals with IGROV1 ovarian. The note with it: 10 µM unless noted.
The test system of a further experiment is OVCAR-3 ovarian. The note with it: 10 µM unless noted.
The subject of a further experiment is HS 578T breast. The note with it: 10 µM unless noted.
The subject of a further experiment is NCI/ADR-RES ovarian. The conditions noted are these: 10 µM unless noted.
Another experiment relates to SK-OV-3 ovarian. The note with it: 10 µM unless noted.

The panel holds about 83,000 compounds, 20% with a hit somewhere; the sample as a whole holds those more often.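 Results are percent growth after 48 hours of single-concentration exposure. 100 means growth as in untreated cells, lower positive values show inhibition; negative values down to -100 show cell death.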 A number with no mark means an inactive call. Activity calls are given as the source filed them. Rule for the calls: active = growth percent below 10; inactive = the rest.

As to `O=C(O)CNS(=O)(=O)c1ccc(Oc2ccc(S(=O)(=O)NCC(=O)O)cc2)cc1`, the growth in the experiment with SK-MEL-2 melanoma was 104%; in the experiment on EKVX NSCLC, 96.9%; with SN12C renal it was 93.5%; in the experiment on UO-31 renal, 91.4%; in the experiment with TK-10 renal, 101%; in the experiment with ACHN renal it was 98.9%. The growth was 91.4% with CAKI-1 renal; 69.9% in the experiment with A498 renal; 100% in the experiment on CCRF-CEM leukemia; 95.7% in the experiment with MOLT-4 leukemia; 96.7% in the experiment on SR leukemia; 100% with RPMI-8226 leukemia. In addition, the growth in the experiment on OVCAR-8 ovarian was 97.9%; with OVCAR-5 ovarian, 101%; in the experiment with OVCAR-4 ovarian it was 111%; in the experiment on IGROV1 ovarian, 104%; in the experiment with OVCAR-3 ovarian, 104%; in the experiment with HS 578T breast, 95.2%. For the same molecule, the growth with NCI/ADR-RES ovarian was 102%.
In the case of `O=C(NNc1nc2cc(F)cc(F)c2n2cccc12)c1ccncn1`, the growth in the experiment on SK-MEL-2 melanoma is 22%; in the experiment on EKVX NSCLC it was 7.66% (active); in the experiment on SN12C renal it was 19.6%; in the experiment with UO-31 renal, 17.3%; in the experiment on TK-10 renal, 10%; in the experiment on ACHN renal it was 11.6%. Also, the growth was 16.5% in the experiment with CAKI-1 renal; 22.2% in the experiment on A498 renal; 5.12% (active) in the experiment with CCRF-CEM leukemia; 4.2% (active) in the experiment on MOLT-4 leukemia; 4.42% (active) in the experiment with SR leukemia; 9.13% (active) with RPMI-8226 leukemia. The growth is 12.5% in the experiment with OVCAR-8 ovarian; 40.9% in the experiment with OVCAR-5 ovarian; 4.29% (active) with OVCAR-4 ovarian; 15.1% with IGROV1 ovarian; 8.94% (active) with OVCAR-3 ovarian; 34% with HS 578T breast. In addition, the growth in the experiment on NCI/ADR-RES ovarian is 1.44% (active).
`CN1CCN(c2ccc(NC(=O)Nc3ccc4c(ccn4-c4cccc(C(N)=O)n4)c3)cc2C(F)(F)F)CC1`: the growth is 21.1% with SK-MEL-2 melanoma; 78.4% in the experiment on EKVX NSCLC; 84.1% with SN12C renal; 75.6% with UO-31 renal; 97.4% in the experiment with TK-10 renal; 71.8% with ACHN renal. Further, the growth is 87.1% with CAKI-1 renal; 85.3% in the experiment on A498 renal; 8.43% (active) with CCRF-CEM leukemia; 3.75% (active) with MOLT-4 leukemia; 14.6% in the experiment with SR leukemia; -17.5% (active) in the experiment on RPMI-8226 leukemia. Besides, the growth is 77.6% in the experiment with OVCAR-8 ovarian; 85.3% with OVCAR-5 ovarian; 84.9% in the experiment on OVCAR-4 ovarian; 80.1% with IGROV1 ovarian; 102% with OVCAR-3 ovarian; 22.1% with HS 578T breast. Further, the growth in the experiment on NCI/ADR-RES ovarian is 94.5%.
For `CCOC(=O)c1nn(-c2ccccc2)c(=O)c2c(N)c(C#N)c(-c3cccs3)cc12`, the growth in the experiment with SK-MEL-2 melanoma is 98.4%; in the experiment on EKVX NSCLC, 83.9%; in the experiment with SN12C renal, 75.1%; in the experiment with UO-31 renal, 50.9%; with TK-10 renal, 115%; in the experiment with ACHN renal, 54.4%. Moreover, the growth is 62.8% with CAKI-1 renal; 102% in the experiment with A498 renal; 99.5% with CCRF-CEM leukemia; 97% with MOLT-4 leukemia; 96% in the experiment on SR leukemia; 74.4% in the experiment on RPMI-8226 leukemia. Besides, the growth with OVCAR-8 ovarian was 54.5%; in the experiment with OVCAR-5 ovarian, 88.8%; in the experiment with OVCAR-4 ovarian, 36.7%; in the experiment on IGROV1 ovarian, 64%; with OVCAR-3 ovarian, 109%; in the experiment on HS 578T breast it was 32.9%. Besides, the growth in the experiment on NCI/ADR-RES ovarian was 59.8%.
Consider `CC(C)=CCC[C@](C)(O)[C@H]1CC[C@]2(C)[C@@H]1CC[C@@H]1[C@@]3(C)CCC(NC(=O)c4ccccc4C(=O)O)C(C)(C)[C@@H]3CC[C@]12C` (some centres not stated), for which the growth in the experiment on SK-MEL-2 melanoma was 39.8%; with EKVX NSCLC, 101%; with SN12C renal, 92.9%; with UO-31 renal, 85.2%; with TK-10 renal, 106%; in the experiment with ACHN renal it was 73.5%. The growth was 66.4% in the experiment on CAKI-1 renal; 103% in the experiment with A498 renal; 95.9% in the experiment with CCRF-CEM leukemia; 97.5% with MOLT-4 leukemia; 86.9% in the experiment on SR leukemia; 90.9% with RPMI-8226 leukemia. Besides, the growth in the experiment with OVCAR-8 ovarian is 96.3%; with OVCAR-5 ovarian it was 94.9%; in the experiment on OVCAR-4 ovarian, 105%; in the experiment on SK-OV-3 ovarian, 104%; with IGROV1 ovarian, 102%; in the experiment on HS 578T breast, 89.2%. The growth in the experiment on NCI/ADR-RES ovarian was 98.3%.
As for `COc1ccc(NC2=C(Cl)C(=O)C(C)=C(C)C2=O)cc1`, the growth in the experiment with SK-MEL-2 melanoma was 89.6%; in the experiment on EKVX NSCLC, 31.4%; with SN12C renal it was 87.7%; in the experiment with UO-31 renal, 89.9%; in the experiment on TK-10 renal it was 149%; in the experiment with ACHN renal, 88.8%. Besides, the growth is 91.5% in the experiment on CAKI-1 renal; 83.3% in the experiment on A498 renal; 2.14% (active) with CCRF-CEM leukemia; 21.8% in the experiment on MOLT-4 leukemia; 20.6% in the experiment with SR leukemia; 68.8% in the experiment with RPMI-8226 leukemia. Further, the growth was 51.8% in the experiment on OVCAR-8 ovarian; 103% in the experiment on OVCAR-5 ovarian; -98.7% (active) in the experiment on OVCAR-4 ovarian; -49.1% (active) in the experiment on IGROV1 ovarian; 101% with OVCAR-3 ovarian; 95.1% with HS 578T breast. The growth in the experiment with NCI/ADR-RES ovarian was 93.9%.
As for `CCOC(=O)c1nn(-c2ccc(C)cc2)c(=O)c2c(N)c(C#N)c(-c3ccc(OC)cc3)cc12`, the growth is 95.1% in the experiment on SK-MEL-2 melanoma; 84.7% in the experiment with EKVX NSCLC; 85.6% in the experiment on SN12C renal; 80.5% with UO-31 renal; 125% in the experiment on TK-10 renal; 93.6% with ACHN renal. For the same molecule, the growth is 92% with CAKI-1 renal; 118% in the experiment on A498 renal; 103% with CCRF-CEM leukemia; 114% in the experiment with MOLT-4 leukemia; 127% with SR leukemia; 98.6% in the experiment with RPMI-8226 leukemia. Besides, the growth with OVCAR-8 ovarian was 101%; with OVCAR-5 ovarian, 94.3%; in the experiment on OVCAR-4 ovarian it was 101%; with IGROV1 ovarian, 80.2%; with OVCAR-3 ovarian it was 108%; in the experiment with HS 578T breast, 90.1%. Besides, in the experiment on NCI/ADR-RES ovarian, the growth is 106%.
As to `CC(C)(C)OC(=O)N1CCN(S(=O)(=O)/N=C2\NC(=O)NC2=C(Cl)Cl)CC1`, the growth is 88.9% in the experiment on SK-MEL-2 melanoma; 90.8% in the experiment with EKVX NSCLC; 91.7% in the experiment on SN12C renal; 91.6% in the experiment with UO-31 renal; 124% in the experiment on TK-10 renal; 99.5% in the experiment on ACHN renal. In addition, the growth with CAKI-1 renal is 98.8%; with A498 renal, 83.7%; in the experiment on CCRF-CEM leukemia it was 29.4%; in the experiment on MOLT-4 leukemia, 89%; in the experiment with SR leukemia, 23.6%; in the experiment with RPMI-8226 leukemia it was 84.7%. Further, the growth in the experiment with OVCAR-8 ovarian is 100%; with OVCAR-5 ovarian, 101%; in the experiment on OVCAR-4 ovarian it was 100%; in the experiment with IGROV1 ovarian, 84%; in the experiment with OVCAR-3 ovarian it was 104%; in the experiment on HS 578T breast, 72.9%. Moreover, the growth in the experiment with NCI/ADR-RES ovarian is 99%.

Values taken from PubChem BioAssay (NCI).
